Assay results published in PubChem BioAssay.
For some assays here: Entries with a potency or affinity are not part of this list. The source made the active and inactive calls. Unless noted, how the calls were made is not given here.

How the values were obtained:
[1] = antimalarial activity against Dd2 strain (AID 2302;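 active means growth inhibition above 50% at the single 2 µM test dose, taken to imply half-maximal potency below 2 µM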;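 further: 0% = DMSO untreated growth and 100% = chloroquine plus artemisinin killed control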); conditions: P. falciparum Dd2 in RBCs, LDH growth readout, 72 h; at 2 µM; stronger effect = higher value
[2] = human hepatoma cell viability loss – ATP luminescence, cytotoxicity control for P. falciparum antimalarial project, primary screen (AID 2303;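 active means inhibition above 50%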;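 further: 0% = DMSO wells and 100% = digitonin-killed cells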); conditions: HepG2 viability, 24-48 h, at 10 µM, stronger effect = higher value
[3] = molecular target: L-lactate dehydrogenase (Plasmodium falciparum (isolate CDC / Honduras)) (UniProt Q27743); assay: PfLDH activity inhibition – cell lysate, 3D7 strain, counter-screen for P. falciparum growth inhibition project (AID 2304);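 further: 0% = vehicle and 100% = reference inhibitor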; conditions: P. falciparum 3D7 crude extract, LDH APAD/NBT absorbance; at 2 µM; stronger effect = higher value
[4] = inhibition of 3D7 malaria parasite growth – strain 3D7 (AID 2306);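 further: 0% = DMSO wells and 100% = chloroquine plus artemisinin control wells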; conditions: P. falciparum 3D7 erythrocytic growth, LDH absorbance, 72 h; at 2 µM; stronger effect = higher value
[5] = molecular target: Calcium-dependent protein kinase 1 (Plasmodium falciparum (isolate 3D7)) (UniProt P62344); assay: PfCDPK1 kinase inhibitors, biochemical, TCAMS library (AID 1159585; cut-off not given, nearly all actives have IC50 up to about 0.98 µM;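 further: inhibitors leave more ATP so luminescence rises with inhibition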); conditions: recombinant PfCDPK1, Kinase-Glo ATP depletion luminescence
[6] = molecular target: Plasmodium falciparum protein kinase 6 (PK6, PF3D7_1337100) (UniProt Q8IDW1); assay: PfPK6 kinase inhibitors, biochemical, TCAMS library (AID 1159586); conditions: recombinant PfPK6, Kinase-Glo ATP depletion luminescence
[7] = molecular target: Protein kinase 7 (PK7), Plasmodium falciparum 3D7 (PF3D7_0213400) (UniProt Q7YTF7); assay: inhibition of Plasmodium PK7 catalytic activity – biochemical, TCAMS antimalarial set, Kinase-Glo luminescence (AID 1159587); conditions: recombinant PfPK7, Kinase-Glo ATP depletion luminescence
[8] = molecular target: Calcium-dependent protein kinase 4 (Plasmodium falciparum (isolate 3D7)) (UniProt Q8IBS5); assay: PfCDPK4 kinase inhibitors, biochemical, TCAMS library (AID 1159588; cut-off not given, nearly all actives have IC50 up to about 0.91 µM); conditions: recombinant PfCDPK4, Kinase-Glo ATP depletion luminescence
Calcium-dependent protein kinase 4 (Plasmodium falciparum (isolate 3D7)), sequence (Q8IBS5 whole entry, looked up): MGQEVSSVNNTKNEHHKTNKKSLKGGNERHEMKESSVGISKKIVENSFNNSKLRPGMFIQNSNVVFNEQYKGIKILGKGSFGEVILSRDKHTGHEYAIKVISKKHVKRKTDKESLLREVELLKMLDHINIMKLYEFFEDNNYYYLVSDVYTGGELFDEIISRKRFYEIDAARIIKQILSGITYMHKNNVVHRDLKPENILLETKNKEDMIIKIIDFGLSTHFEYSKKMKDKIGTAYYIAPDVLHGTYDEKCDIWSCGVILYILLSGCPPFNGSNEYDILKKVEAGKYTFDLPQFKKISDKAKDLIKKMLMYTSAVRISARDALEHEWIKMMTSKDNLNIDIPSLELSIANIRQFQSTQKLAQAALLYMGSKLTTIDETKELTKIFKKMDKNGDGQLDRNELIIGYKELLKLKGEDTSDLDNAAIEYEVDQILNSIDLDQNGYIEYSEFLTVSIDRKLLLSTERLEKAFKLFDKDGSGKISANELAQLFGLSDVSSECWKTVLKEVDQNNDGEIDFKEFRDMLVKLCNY

L-lactate dehydrogenase (Plasmodium falciparum (isolate CDC / Honduras)), sequence (Q27743 whole entry, looked up): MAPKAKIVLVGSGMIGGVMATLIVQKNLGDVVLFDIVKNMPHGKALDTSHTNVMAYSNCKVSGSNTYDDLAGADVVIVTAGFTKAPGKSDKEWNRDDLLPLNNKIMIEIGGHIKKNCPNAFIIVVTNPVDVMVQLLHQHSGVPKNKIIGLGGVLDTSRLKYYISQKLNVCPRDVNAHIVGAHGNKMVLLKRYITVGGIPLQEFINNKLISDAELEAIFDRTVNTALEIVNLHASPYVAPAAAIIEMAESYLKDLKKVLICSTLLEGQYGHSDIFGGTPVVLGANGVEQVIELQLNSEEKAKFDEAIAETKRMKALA
Calcium-dependent protein kinase 1 (Plasmodium falciparum (isolate 3D7)), sequence (P62344 whole entry, looked up): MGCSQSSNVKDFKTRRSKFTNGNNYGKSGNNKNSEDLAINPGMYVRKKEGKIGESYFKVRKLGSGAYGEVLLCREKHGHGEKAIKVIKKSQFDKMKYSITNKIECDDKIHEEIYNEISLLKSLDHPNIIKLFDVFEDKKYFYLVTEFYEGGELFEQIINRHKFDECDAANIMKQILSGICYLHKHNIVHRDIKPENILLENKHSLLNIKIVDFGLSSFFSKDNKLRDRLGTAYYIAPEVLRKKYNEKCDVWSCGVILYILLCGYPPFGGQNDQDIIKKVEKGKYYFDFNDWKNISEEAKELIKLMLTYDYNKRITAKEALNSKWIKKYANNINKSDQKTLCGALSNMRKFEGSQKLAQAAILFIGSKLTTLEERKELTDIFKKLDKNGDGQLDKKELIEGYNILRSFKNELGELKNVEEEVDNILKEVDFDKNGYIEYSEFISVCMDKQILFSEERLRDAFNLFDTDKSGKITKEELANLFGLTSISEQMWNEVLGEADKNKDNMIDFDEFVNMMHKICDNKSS
Plasmodium falciparum protein kinase 6 (PK6, PF3D7_1337100), sequence (Q8IDW1 1-305): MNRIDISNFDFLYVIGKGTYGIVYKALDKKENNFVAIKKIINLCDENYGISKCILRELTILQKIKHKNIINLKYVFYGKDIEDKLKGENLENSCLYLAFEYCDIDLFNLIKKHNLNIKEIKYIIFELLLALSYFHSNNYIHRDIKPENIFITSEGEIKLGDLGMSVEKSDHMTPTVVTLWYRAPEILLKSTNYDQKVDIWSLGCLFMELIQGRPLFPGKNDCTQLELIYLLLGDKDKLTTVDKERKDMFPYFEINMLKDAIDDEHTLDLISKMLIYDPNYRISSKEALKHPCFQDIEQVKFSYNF
Protein kinase 7 (PK7), Plasmodium falciparum 3D7 (PF3D7_0213400), sequence (Q7YTF7 1-343): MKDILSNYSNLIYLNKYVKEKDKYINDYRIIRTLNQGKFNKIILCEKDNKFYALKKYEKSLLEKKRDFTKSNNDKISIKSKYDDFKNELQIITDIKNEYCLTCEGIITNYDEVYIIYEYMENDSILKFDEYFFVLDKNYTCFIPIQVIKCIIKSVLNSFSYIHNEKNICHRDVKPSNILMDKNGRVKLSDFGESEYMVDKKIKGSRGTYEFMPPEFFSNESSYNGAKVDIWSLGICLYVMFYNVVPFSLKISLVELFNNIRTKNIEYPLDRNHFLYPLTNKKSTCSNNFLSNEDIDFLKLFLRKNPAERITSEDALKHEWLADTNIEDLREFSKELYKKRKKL

Cc1ccc2nc(C)cc(NN=Cc3ccc([N+](=O)[O-])cc3)c2c1
active: growth inhibition [4] 102%
inactive: growth inhibition [1] 15% | inhibition [2] 10% | inhibition [3] 3% | outcome [5] | outcome [6] | outcome [7] | outcome [8]

COc1ccccc1Cc1c(C)nc2nc(N)nc(N)c2c1C
inactive: growth inhibition [1] 2% | inhibition [3] -3% | outcome [5] | outcome [6] | outcome [7] | outcome [8]
active: inhibition [2] 69% | growth inhibition [4] 96%

Cc1nc(SCC(=O)N2CCCC2=O)c2c(C)c(C)sc2n1
inactive: growth inhibition [1] 0% | inhibition [2] 45% | inhibition [3] 2% | outcome [5] | outcome [6] | outcome [7] | outcome [8]
active: growth inhibition [4] 96%

Cc1cc(-c2ccc3c(c2)CCN(CCC2CCC(NC(=O)/C=C/c4cccc(Cl)c4)CC2)CC3)on1 (stereo not given)
inactive: growth inhibition [1] 49% | inhibition [2] 16% | inhibition [3] -4% | outcome [5] | outcome [6] | outcome [7] | outcome [8]
active: growth inhibition [4] 101%

COc1ccc2nccc([C@@H](O)CN3CCC(NC(=O)/C=C/c4c[nH]c5c(C)cccc45)CC3)c2c1
active: growth inhibition [1] 88% | growth inhibition [4] 101%
inactive: inhibition [2] 23% | inhibition [3] 4% | outcome [5] | outcome [6] | outcome [7] | outcome [8]

CN(C)CCOc1ccc(/C(=C(/CCCn2ccnc2)c2ccccc2)c2ccc(O)cc2)cc1
inactive: inhibition [2] 13% | inhibition [3] 3% | outcome [5] | outcome [6] | outcome [7] | outcome [8]
active: growth inhibition [1] 99% | growth inhibition [4] 101%

CS(=O)(=O)c1ccc(CNCc2cccc(-c3ccc(-c4nc5ccc(C(F)(F)F)cc5[nH]4)cc3)c2)cc1
inactive: inhibition [2] 31% | inhibition [3] 4% | outcome [5] | outcome [6] | outcome [7] | outcome [8]
active: growth inhibition [1] 96% | growth inhibition [4] 101%

O=C(NCCCCN1CCN(c2ccc3c(c2)CCC3)CC1)c1ccc(NC(=O)c2ccc(Cl)cc2)cc1
active: growth inhibition [4] 98%
inactive: growth inhibition [1] 35% | inhibition [2] 38% | inhibition [3] 2% | outcome [5] | outcome [6] | outcome [7] | outcome [8]

COc1cccc(C(=O)N2CCN(Cc3cccc(NC(=O)c4cccs4)c3)CC2)c1
active: growth inhibition [1] 95% | growth inhibition [4] 95%
inactive: inhibition [2] 6% | inhibition [3] -2% | outcome [5] | outcome [6] | outcome [7] | outcome [8]

COc1cccc(C(=O)Nc2ccc(Nc3nc(C)cc(N4CCCCC4)n3)cc2)c1OC
inactive: growth inhibition [1] 27% | inhibition [2] 47% | inhibition [3] 1% | outcome [5] | outcome [6] | outcome [7] | outcome [8]
active: growth inhibition [4] 92%

N#Cc1cccc([C@H](O)[C@@H]2CN(CCC3CCCCC3)CC[C@@]2(O)c2ccccc2)c1
inactive: inhibition [2] -5% | inhibition [3] 3% | outcome [5] | outcome [6] | outcome [7] | outcome [8]
active: growth inhibition [1] 100% | growth inhibition [4] 98%

Cc1cc(C(=O)CN2C(=O)NC(C)(c3cccc4ccccc34)C2=O)c(C)n1Cc1ccco1 (stereo not given)
active: growth inhibition [4] 90%
inactive: growth inhibition [1] 23% | inhibition [2] -2% | inhibition [3] 0% | outcome [5] | outcome [6] | outcome [7] | outcome [8]

CCCCCNc1nc2nc(N)nc(N)c2nc1-c1ccccc1
inactive: growth inhibition [1] -4% | inhibition [2] 9% | inhibition [3] -2% | outcome [5] | outcome [6] | outcome [7] | outcome [8]
active: growth inhibition [4] 91%

C=C[C@]1(C)C[C@@H](OC(=O)CS[C@H]2CN3CC[C@H]2C3)[C@@]2(C)C3C(=O)CC[C@@]3(CC[C@H]2C)[C@@H](C)[C@@H]1O (stereo not given in full)
inactive: inhibition [2] 18% | inhibition [3] 4% | outcome [5] | outcome [6] | outcome [7] | outcome [8]
active: growth inhibition [1] 75% | growth inhibition [4] 91%

O=S(=O)(Nc1cc2c(cc1O)CCN(C1CCC1)CC2)c1ccc(-c2ccc(F)cc2)cc1
inactive: inhibition [2] 16% | inhibition [3] -1% | outcome [5] | outcome [6] | outcome [7] | outcome [8]
active: growth inhibition [1] 99% | growth inhibition [4] 101%

Cc1ccc(N2C(=O)C3C(C2=O)[C@]2(c4ccccc4)C(=O)[C@@]3(c3ccccc3)C(c3ccccc3)=C2c2ccccc2)cc1 (stereo not given in full)
active: growth inhibition [1] 96% | growth inhibition [4] 92%
inactive: inhibition [2] 17% | inhibition [3] -2% | outcome [5] | outcome [6] | outcome [7] | outcome [8]

CC(C)C[C@H](NC(=O)c1cc2ccccc2s1)C(=O)N[C@H]1CCN(Cc2ccc(OCCN3CCNCC3)c3ccccc23)C1
inactive: inhibition [2] 43% | inhibition [3] 3% | outcome [5] | outcome [6] | outcome [7] | outcome [8]
active: growth inhibition [1] 96% | growth inhibition [4] 101%

CS(=O)(=O)CCNCc1ccc(-c2ccc3c(Nc4ccc(Oc5ccccn5)cc4)ccnc3c2)o1
inactive: inhibition [2] 0% | inhibition [3] -7% | outcome [5] | outcome [6] | outcome [7] | outcome [8]
active: growth inhibition [1] 99% | growth inhibition [4] 100%

COCCNCc1nc(-c2ccc3c(Nc4ccc(Cl)cc4F)ccnc3c2)cs1
active: growth inhibition [1] 100% | growth inhibition [4] 101%
inactive: inhibition [2] -4% | inhibition [3] -1% | outcome [5] | outcome [6] | outcome [7] | outcome [8]

O=C(NCCN1CCC(c2ncc(-c3ccccc3)o2)CC1)c1ccc(NC(=O)c2ccc(Cl)cc2)cc1
inactive: inhibition [2] 32% | inhibition [3] -7% | outcome [5] | outcome [6] | outcome [7] | outcome [8]
active: growth inhibition [1] 80% | growth inhibition [4] 101%

O=C(Nc1ccc2c(c1)CCN(C1CCC1)CC2)c1ccc(-n2ccnc2)cn1
inactive: growth inhibition [1] -1% | inhibition [2] 8% | inhibition [3] 0% | outcome [5] | outcome [6] | outcome [7] | outcome [8]
active: growth inhibition [4] 92%

CNCCNCc1ccc(-c2ccc(-c3nc4ccccc4[nH]3)s2)cc1
inactive: growth inhibition [1] 15% | inhibition [2] 11% | inhibition [3] 5% | outcome [5] | outcome [6] | outcome [7] | outcome [8]
active: growth inhibition [4] 99%

CN1CCC(N2CCN(c3ccc4c(=O)nc(CCc5cccc(F)c5F)n(CC(=O)N(C)Cc5ccc(-c6ccc(C(F)(F)F)cc6)cc5)c4n3)CC2)CC1
inactive: inhibition [2] 15% | inhibition [3] 2% | outcome [5] | outcome [6] | outcome [7] | outcome [8]
active: growth inhibition [1] 99% | growth inhibition [4] 100%

COc1ccc(-c2onc(C(F)(F)F)c2-c2cc3ccccc3o2)c(O)c1
inactive: growth inhibition [1] 15% | inhibition [2] 6% | inhibition [3] 0% | outcome [5] | outcome [6] | outcome [7] | outcome [8]
active: growth inhibition [4] 93%

O=C(O)CNCC(O)c1ccccc1 (stereo not given)
inactive: growth inhibition [1] -5% | inhibition [2] 7% | inhibition [3] -5% | outcome [5] | outcome [6] | outcome [7] | outcome [8]
active: growth inhibition [4] 96%

COc1ccc(C(=O)NCc2ccccc2-c2ccc(C(C)(C)C)cc2)cc1O
inactive: inhibition [2] 10% | inhibition [3] 1% | outcome [5] | outcome [6] | outcome [7] | outcome [8]
active: growth inhibition [1] 97% | growth inhibition [4] 99%

CCCc1ccc(C2CCN(CCCCNC(=O)c3ccc(NC(=O)c4ccc(Cl)cc4)cc3)CC2)cc1
active: growth inhibition [1] 100% | growth inhibition [4] 100%
inactive: inhibition [2] 39% | inhibition [3] 1% | outcome [5] | outcome [6] | outcome [7] | outcome [8]

Cc1cc(N[C@@H](Cc2ccccc2)C(=O)NCCOc2ccccc2)nc(Nc2ccccc2)n1
active: growth inhibition [1] 63% | growth inhibition [4] 100%
inactive: inhibition [2] 2% | inhibition [3] -2% | outcome [5] | outcome [6] | outcome [7] | outcome [8]

CC=CC1CCNC(C(O)c2ccnc3ccc(OC)cc23)C1 (stereo not given)
inactive: growth inhibition [1] 1% | inhibition [2] -2% | inhibition [3] 3% | outcome [5] | outcome [6] | outcome [7] | outcome [8]
active: growth inhibition [4] 91%

CCOc1ccccc1N1CCN(CCCNC(=O)/C(=C/C=C/c2cc3cc(Cl)c(Cl)cc3[nH]2)OC)CC1
inactive: inhibition [2] 45% | inhibition [3] -4% | outcome [5] | outcome [6] | outcome [7] | outcome [8]
active: growth inhibition [1] 93% | growth inhibition [4] 98%

CC(C)(Cc1ccc(Cl)cc1)NCCCCCCNCCc1ccc(O)c(O)c1
inactive: growth inhibition [1] -7% | inhibition [2] 45% | inhibition [3] -8% | outcome [5] | outcome [6] | outcome [7] | outcome [8]
active: growth inhibition [4] 90%

COc1ccc(S(=O)(=O)N2CCOCC2)cc1NC(=O)c1cc2ccccc2o1
inactive: growth inhibition [1] -1% | inhibition [2] 8% | inhibition [3] -2% | outcome [5] | outcome [6] | outcome [7] | outcome [8]
active: growth inhibition [4] 93%

CCc1cccc(-n2nc(OCC(=O)NC3CCCC3)c3cccnc32)c1
inactive: growth inhibition [1] 13% | inhibition [2] 2% | inhibition [3] -4% | outcome [5] | outcome [6] | outcome [7] | outcome [8]
active: growth inhibition [4] 94%

O=C(NCCCCN1CCC(c2ccc3c(c2OCc2ccncc2)CCCC3)CC1)c1ccc(NC(=O)c2ccc(Cl)cc2)cc1
active: growth inhibition [1] 99% | inhibition [2] 62% | growth inhibition [4] 100%
inactive: inhibition [3] -4% | outcome [5] | outcome [6] | outcome [7] | outcome [8]

Cc1cc2ncn(-c3nccc(NCc4cccnc4)n3)c2cc1C
active: growth inhibition [1] 98% | growth inhibition [4] 99%
inactive: inhibition [2] -2% | inhibition [3] -4% | outcome [5] | outcome [6] | outcome [7] | outcome [8]

COc1ccc2nccc([C@@H](O)CN3CCC(NCc4nc5c(C#N)cccc5[nH]4)CC3)c2c1
inactive: growth inhibition [1] 9% | inhibition [2] -3% | inhibition [3] -5% | outcome [5] | outcome [6] | outcome [7] | outcome [8]
active: growth inhibition [4] 96%

CCCC(C)NC[C@@H](O)[C@H](Cc1ccccc1)NC(=O)c1cc(C2CCCC2)cc(N2CCCCS2(=O)=O)c1 (stereo not given in full)
active: growth inhibition [1] 99% | growth inhibition [4] 98%
inactive: inhibition [2] 8% | inhibition [3] 3% | outcome [5] | outcome [6] | outcome [7] | outcome [8]

O=C(NCCc1cccc(Cl)c1Cl)c1cnc(N2CCN(c3ccncc3)CC2)c(Cl)c1
active: growth inhibition [1] 99% | growth inhibition [4] 100%
inactive: inhibition [2] 47% | inhibition [3] 0% | outcome [5] | outcome [6] | outcome [7] | outcome [8]

CN1CCC(NCc2cccc(-c3nn(C)c4nc(NC5CCCC5)ncc34)c2)CC1
inactive: growth inhibition [1] 44% | inhibition [2] 1% | inhibition [3] -2% | outcome [5] | outcome [6] | outcome [7] | outcome [8]
active: growth inhibition [4] 98%

COc1nc2c(N3CCN(CCNCc4ccc5c(n4)NC(=O)CO5)CC3)ccnc2cc1F
inactive: growth inhibition [1] 9% | inhibition [2] 18% | inhibition [3] -2% | outcome [5] | outcome [6] | outcome [7] | outcome [8]
active: growth inhibition [4] 101%
